Each compound was assayed on NEK6. Conditions: concentration: 1 μM, replicates: in singlicate; n = 1.
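Further: KINOMEscan kinase panel screen.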

| SMILES | %Inh [%] |
| --- | --- |
| Cn1ccc2ncnc(Oc3ccc(NC(=O)Nc4ccccc4)cc3)c21 | 0 |
| COc1cccc(NC(=O)NC2CCN(c3ccnc(Nc4ccc(F)cc4)n3)C2)c1 (stereo not drawn) [GSK1379721] | 0 |
| Cc1ccccc1-n1cnc2c(N)ncnc21 [SKF-97510] | 0 |
| COc1ccccc1CNC(=O)c1cc(C(=O)c2ccccc2C)c[nH]1 [GSK364507] | 17 |
| Cn1cncc1-c1ccc2ncnc(Nc3ccc(OCc4ccccc4)cc3)c2c1 [GW320571] | 6 |
| O=C1NC(=O)C(N2CCc3ccccc32)=C1c1ccccc1Cl [SB-373598] | 0 |
| COc1ccc(Nc2nccc(-c3cccc(NC(=O)c4cc5cc(F)ccc5[nH]4)c3)n2)cc1 [GSK1229782] | 1 |
| Cc1c(O)cccc1Nc1ccnc2ccc(C(F)(F)F)cc12.Cl [GW466413] | 0 |
| CC1=C(C(=O)Nc2cc3cn[nH]c3cc2F)C(c2ccc(C(F)(F)F)cc2)CC(=O)N1 (stereo not drawn) [GSK429286] | 0 |
| COC(=O)c1c(-c2ccccc2)c2cc(C(=O)O)ccc2c(=O)n1Cc1ccccc1 | 0 |
| COc1ccc2nc(-c3cccc(C)n3)nc(Nc3ccncc3)c2c1 [GSK204919] | 0 |
| Cc1cc(-c2ccc3c(c2)CC[C@@H](N[C@@H](C)c2ccccc2)C3)cnc1N.Cl [GW412617] | 14 |
| O=C(Nc1ccccc1)Nc1cccc(Oc2ccc3nccn3n2)c1 | 0 |
| Cc1nnc(-c2ccc3occ(-c4ccc(S(C)=O)cc4)c3c2)[nH]1 (stereo not drawn) | 8 |
| Fc1cc(Cl)ccc1Nc1ccnc2cc(-c3ccc(CN4CCCCC4)o3)ccc12 [GW560116] | 0 |
| O=C(Nc1n[nH]c2nc(-c3nccs3)c(Br)cc12)C1CC1 [SB-742251] | 0 |
| Cc1cccc(-c2nc(Nc3ccc4[nH]ncc4c3)c3ccccc3n2)n1 [GW857175] | 3 |
| CSc1nn2c(=O)cc(N3CCOCC3)nc2n1Cc1cccc(C(F)(F)F)c1C [GSK2363608] | 0 |

| SMILES | %Inh [%] |
| --- | --- |
| O=C(Nc1n[nH]c2nc(-c3nccs3)c(Br)cc12)C1CCCC1 [SB-742609] | 0 |
| CS(=O)(=O)c1ccc(-c2c(-c3ncn[nH]3)sc(N3CCOCC3)c2C#N)cc1 | 31 |
| Cc1cccc(-c2nc(Nc3ccncc3)c3ccccc3n2)n1 [GW855857] | 21 |
| CC(=O)Nc1nc2cnc(Nc3cc(NC(=O)c4cccc(CCC#N)c4)ccc3C)nc2s1 | 14 |
| COc1cc2nccc(Nc3ccc(NC(=O)c4ccc(C)cc4)c(O)c3)c2cc1OC.Cl [GW440132] | 0 |
| Cc1ccc(NC(=O)Nc2cc(C(C)(C)C)nn2-c2ccccc2)cc1 [GSK1014915] | 0 |
| COC(=O)c1c(-c2ccccc2)c2cc(OC)ccc2c(=O)n1Cc1ccccc1 | 0 |
| CCCc1ccc(S(=O)(=O)NC2CCN(c3ccnc(Nc4ccc(F)cc4)n3)C2)cc1 (stereo not drawn) [GSK1379715] | 0 |
| Cn1ccc2ncnc(Oc3ccc(Nc4nc5ccccc5[nH]4)cc3)c21 | 0 |
| O=S(=O)(c1ccc(-c2ccnc3[nH]ccc23)cc1)N1CCCC1 [GSK846226] | 0 |
| O=C(O)COc1ncnc2cc(-c3ccc4[nH]ncc4c3)sc12 | 22 |
| Cc1cccc(-c2nc(Nc3cccc(C(N)=O)c3)c3ccccc3n2)n1 [GW876019] | 0 |
| O=c1cc(N2CCOCC2)nc2n(Cc3cccc(Cl)c3Cl)ccn12 [GSK2286295] | 0 |
| COc1cccc(-c2cc(-c3c[nH]nc3-c3ccccn3)ccn2)c1 [GW680338] | 0 |
| COc1ccc(CNC(=O)NC2CCN(c3ccnc(Nc4cc(OC)c(OC)c(OC)c4)n3)C2)cc1 (stereo not drawn) [GSK1379748] | 0 |
| Cc1ccc(-c2cc(-c3c[nH]nc3-c3ccccn3)ccn2)cc1 [GW684088] | 0 |
| Cl.O=C(Nc1cccc(-c2nn3ncccc3c2-c2ccnc(Nc3cccnc3)n2)c1)c1c(F)cccc1F [GSK312879] | 0 |
| Nc1nc(-c2nccs2)c(-c2ccnc3ccccc23)s1 [GW693542] | 0 |

Reference: PMC5540273 (PLoS ONE, 2017)
